{
  "source": "PubChem BioAssay (NCATS)",
  "note": "Inconclusive results are not listed. Values without a mark were called inactive. Calls of active or inactive are those of the source.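 The calls were made as follows: active = compounds whose dose-response curve shows a full or clear partial loss of cell viability, called from curve shape rather than a numeric limit; inconclusive = weak partial curves or an effect only at the top dose; inactive = no dose-dependent loss of viability.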 Potency is read from the fitted curve at half-maximal effect.",
  "data": [
    {"assay": "Cell Viability - Hek293 (AID 427);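 also: cells exposed to compound for 40 hours at 37 °C before reading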", "conditions": "qHTS", "procedure,_shortened": "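Luminescent ATP content (CellTiter-Glo, 20 min at room temperature) was measured after a 40 hr, 37 °C compound exposure of HEK293 cells. AC50 values came from Hill-equation fits of qHTS concentration-response data normalized to DMSO and 100 uM tamoxifen.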", "values": [
      {"smiles": "O=C(O)CCCc1ccc(N(CCCl)CCCl)cc1", "Potency": "18.6 µM (active)"},
      {"smiles": "NCCc1ccc(O)cc1", "Potency": "> 92 µM"},
      {"smiles": "Oc1ccc(Cl)cc1", "Potency": "> 92 µM"},
      {"smiles": "COP(=S)(OC)Oc1ccc(SC)c(C)c1", "Potency": "> 92 µM"},
      {"smiles": "Nc1ccccc1", "Potency": "> 92 µM"},
      {"smiles": "COC(=O)C(c1ccccc1)C1CCCCN1", "note": "(stereo unspecified)", "Potency": "> 92 µM"},
      {"smiles": "C[C@]12CCC(=O)C=C1CC[C@@H]1[C@@H]2CC[C@]2(C)C(=O)CC[C@@H]12", "Potency": "36.7 µM (active)"},
      {"smiles": "CCOC(=O)CC(SP(=S)(OC)OC)C(=O)OCC", "note": "(stereo unspecified)", "Potency": "> 92 µM"},
      {"smiles": "O=P1(N(CCCl)CCCl)NCCCO1", "note": "(stereo unspecified)", "Potency": "> 92 µM"},
      {"smiles": "Nc1ccccc1C(=O)O", "Potency": "> 92 µM"},
      {"smiles": "CC(C)NC(C)C", "Potency": "> 92 µM"},
      {"smiles": "CCC(C)(C)c1ccc(O)cc1", "Potency": "> 92 µM"},
      {"smiles": "C[C@]1(O)CC[C@H]2[C@@H]3CCC4=CC(=O)CC[C@]4(C)[C@@]3(F)[C@@H](O)C[C@@]21C", "Potency": "> 92 µM"},
      {"smiles": "CC(C)c1cccc(C(C)C)c1O", "Potency": "> 92 µM"},
      {"smiles": "COc1cc(OC)c(OC)cc1C=O", "Potency": "> 92 µM"},
      {"smiles": "CCCC(C)(COC(N)=O)COC(N)=O", "Potency": "> 92 µM"}
    ]}
  ]
}
